Measured values from the supplement of paper PMC11417369.
± gives the standard deviation of the averaged measurements. In all, about 25,000 sequences were measured (“ln(normalized median fluorescence intensity)”: median about 8.9, highest 2% from about 10 on). What follows is part of a selection rich in the highest values, with near analogues and random picks from the rest.

System: PfAP2-LT AP2 domain (GST-tagged)
Test: gcPBM binding intensity (ln(normalized median fluorescence intensity)); higher = stronger DNA binding
Summary of the method: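 Binding intensity values are the highest Masliner-normalised natural-log median intensity among replicate spots of either probe orientation. The binding step lasted 1 h in 1× PBS with 1% milk, 0.2 mg/ml BSA, 0.5% salmon testes DNA and 0.03% Triton X-100, using GST-tagged P. falciparum DNA-binding domains expressed in E. coli on an Agilent 4 × 180k array of primer-extended double-stranded 36-bp intergenic genomic probes plus negative controls. Alexa488 anti-GST antibody and a 488 nm scan detected bound protein.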

Sequence	gcPBM binding intensity (ln)
ATTTGGCATAGACACACACACACACGCACGCACATA [CACACA_site6424]	10.3 ± 0.28
AAACAAAAAAATTGAAATAAAATGAAGTAAATGAAC [TGCATGCA_negctrl_site129]	8.9 ± 0.66
AAAGAAAAAAAAAACACACACACACCCATTCAATAT [CACACA_site38]	10.29 ± 0.035
TAATTTTTGAAACACACACACATATATATATATATA [CACACA_site94]	9.885 ± 0.0071
CACAGATATATACATACACACATATATACACATATA [CACACA_site6323]	9.39 ± 0.32
CCTTTAAGCAAAAACACACACACATATATATATATA [CACACA_site348]	9.945 ± 0.035
ATCGTAGTATAATATGAACACACACCCACCCACAAA [CACACA_site8616]	9.71 ± 0.29
AAAAAAAAAAAAAAGAGTACATTTATTTATATATCT [XGTACX_site2381]	8.46 ± 0.33
TAAATAAATAAAAAAACACACATATAAATATAAATA [CACACA_site7815]	8.9 ± 0.52
AACACGCGCAGACACACACACACACGCACATATATA [CACACA_site7104]	10.3 ± 0.28
TATGAATATCTATACACACACATATATATACTCACT [CACACA_site1597]	9.39 ± 0.36
TATGAACACAGACACACACACAAAAAAAAAAAAAAA [CACACA_site7037]	9.18 ± 0.56
AACAATCAAATAGACACACACACACCCAAACATAAA [CACACA_site2757]	10.1 ± 0.11
CACAGACACGGACACACACACACACCGATATATATA [CACACA_site4353]	9.88 ± 0.24
GTAAGAAACAGACACACACACATATAAATATAAATA [CACACA_site6515]	9.86 ± 0.49
AACATACATAAACACACACACACACCCACAGAGACA [CACACA_site4430]	10.29 ± 0.035
TACCCACTAAAATACACACACACACCCACATATATA [CACACA_site6141]	10 ± 0.42
ATCAAAAGAAAACACACACACATACATATATATATA [CACACA_site3795]	10.1 ± 0.3
TTTGAAATATATTTAGTGCATATATATTGATTATAA [GTGCAC_site9604]	8.39 ± 0.38
TATATACACAGACACACACACACATACACGCACATA [CACACA_site6909]	10.1 ± 0.22
ACAGTTTGTCTGAGTAGTACATAAATACTTGAAAGG [XGTACX_site7792]	8.79 ± 0.45
AATTAACAAAAACACACACACACACCGACAAAAAAA [CACACA_site4444]	10.1 ± 0.23
TGAAAATATTTTATATGTACATATATTATCAATACA [XGTACX_site92]	8.64 ± 0.38
AAAAATTTGGCATACACACACACACCGACACAGACA [CACACA_site4489]	10 ± 0.23
ATTATATTAATATATATATATATATATATAATAATA [CACACA_negctrl_site437]	8.69 ± 0.3
